# From the supplement of paper PMC4894684
# Where a name gives a salt, the structure may show the parent alone. ± gives the standard deviation of the averaged measurements. In all, about 1,000 compounds went through this assay and about 15 (2%) showed an effect of 50% or more. What follows is part of a selection rich in strong results, with near analogues and random picks from the rest.
# Test system: HFF
# Assay: uninfected host cell viability relative to vehicle control; higher = less host cell toxicity
# Conditions: 5 µM; 72 h; oxygen 21 %
row,SMILES,uninfected host cell viability [%]
1,CN1Cc2ccccc2[C@@H]2c3cccc4[nH]cc(c34)C[C@H]21,86.3 ± 3.7
2,NC(=S)N/N=C/c1coc2ccccc2c1=O.[Cl][Cu][Cl],98.2 ± 1.8
3,O=C1/C(=C/c2ccccc2)C[C@@]2(O)[C@H]3Cc4ccc(O)c5c4[C@@]2(CCN3CC2CC2)[C@H]1O5 [BNTX maleate],22.2 ± 1.1
4,C[C@@]12C(=O)OC(=O)[C@]1(C)[C@H]1CC[C@@H]2O1 [Cantharidin],19.7 ± 1.6
5,c1ccc2c(c1)[I+]c1ccccc1-2 [Diphenyleneiodonium chloride],30.8 ± 3.4
6,COC1(C[S@+]([O-])c2ccccc2)CCN(CCc2c[nH]c3ccc(F)cc23)CC1,80.8 ± 2.7
7,NCCc1c[nH]c2ccc(C(N)=O)cc12 [5-Carboxamidotryptamine maleate],91.33 ± 0.078
8,O=C1NC(=O)c2c1c1c3ccccc3[nH]c1c1[nH]c3ccccc3c21 [Arcyriaflavin A],83.56 ± 0.33
9,O=C1NC(=O)c2c1c1c3ccccc3n3c1c1c2c2ccccc2n1[C@H]1CC[C@@H]3O1,39.2 ± 11
10,CC(C)C[C@@H](N)C1(c2ccc(Cl)cc2)CCC1,91.72 ± 0.29
11,N#Cc1ccc(N2CCN(C(=O)COc3ccc4[nH]cc(CCN)c4c3)CC2)cc1 [Donitriptan hydrochloride],98.31 ± 0.13
12,O[C@H]1[C@H](O)[C@@H](O)CN2CC[C@H](O)[C@H]12 [Castanospermine],82.95 ± 0.65
13,CC(=O)[C@H]1CC[C@H]2[C@@H]3CC[C@H]4C[C@](C)(O)CC[C@]4(C)[C@H]3CC[C@]12C [Ganaxolone],95 ± 1.5
14,"c1ccc(CC(c2ccccc2)N2CCCCC2)cc1 (racemic) [(±)-1-(1,2-Diphenylethyl)piperidine maleate]",89.8 ± 6.6
15,Oc1ccc2c3c1O[C@H]1c4[nH]c5ccccc5c4C[C@@]4(O)[C@@H](C2)N(CC2CC2)CC[C@]314 [Naltrindole hydrochloride],81.09 ± 0.49
16,NC1(c2ccccc2Cl)CCCCC1=O (stereo not given) [Norketamine hydrochloride],97.41 ± 0.47
17,Oc1ccc2c3c1O[C@H]1c4[nH]c5c(c4C[C@@]4(O)[C@@H](C2)N(CC2CC2)CC[C@]314)C[C@@]1(O)[C@H]2Cc3ccc(O)c4c3[C@@]1(CCN2CC1CC1)[C@H]5O4 [nor-Binaltorphimine dihydrochloride],85.23 ± 0.22
18,CCN(CC)CCO[C@H]1CC[C@@]2(C)C(=CC[C@@H]3[C@@H]2CC[C@]2(C)C(=O)CC[C@@H]32)C1,104 ± 3.5
19,C[C@@H](N)Cc1cnc[nH]1 [(R)-(-)- α-Methylhistamine dihydrobromide],89.841 ± 0.031
20,C[C@H]1CCC/C=C/[C@@H]2C[C@H](O)C[C@H]2[C@H](O)/C=C/C(=O)O1 [Brefeldin A],45.4 ± 4
21,N[C@H](C(=O)O)c1cc(O)no1 [Ibotenic acid],85 ± 3.7
22,CC(C)NCC(O)c1ccc(N)c(C#N)c1 (stereo not given) [Cimaterol],84.5 ± 2.1
23,Cc1[nH]c2ccc(Cl)cc2c1C1=CCNCC1,75.1 ± 2
24,O=[N+]([O-])c1cc(O)c(O)c([N+](=O)[O-])c1,95.7 ± 4.9
25,CCOC(=O)c1ncc2[nH]c3ccc(OCc4ccccc4)cc3c2c1COC,103 ± 4.4
